Screens (PubChem BioAssay)
Only some compounds are listed: those with a hit (about 1.6% of all), similar ones and a draw of the others.
NPSR antag: qHTS Assay for Antagonists of the Neuropeptide S Receptor: cAMP Signal Transduction. CHO-NPSR cells, cAMP TR-FRET, antagonist mode. AID 1461, 2008. 1% of 220,000 active. Potency, µM (titrated, usually from 38.3 µM), without a hit: at the top dose activity change, negative = inhibition, most hits filed as inhibitors. Q6W5P4; note: potency is the fitted concentration of half-maximal effect; % is set by controls: 0 for no effect and ±100 for the full control effect; nearly all actives have a fitted effect of over 50% in size
Target sequence (Q6W5P4 whole entry, looked up): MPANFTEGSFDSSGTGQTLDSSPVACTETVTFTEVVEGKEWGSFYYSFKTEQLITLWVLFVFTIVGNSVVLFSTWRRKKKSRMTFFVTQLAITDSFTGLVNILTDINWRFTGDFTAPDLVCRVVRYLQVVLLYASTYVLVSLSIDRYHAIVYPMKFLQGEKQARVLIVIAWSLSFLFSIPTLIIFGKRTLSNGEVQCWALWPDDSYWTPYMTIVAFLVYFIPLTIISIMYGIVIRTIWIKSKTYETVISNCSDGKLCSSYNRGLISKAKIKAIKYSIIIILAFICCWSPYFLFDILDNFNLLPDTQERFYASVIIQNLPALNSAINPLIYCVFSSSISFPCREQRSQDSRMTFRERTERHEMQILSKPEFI
IMPase Li cell: qHTS Assay for Identifying the Cell-Membrane Permeable IMPase Inhibitors: Potentiation with Lithium | CHO-M1 cells, IP1 TR-FRET (IP-One), carbachol + lithium | Potency, µM (series often up to 59.4 µM), for the others: at the top dose activity, negative = IMPase inhibition, usual class: inhibitors | 0.35% of 210,000 active;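 note: IP1 builds up when IMPase is blocked and the TR-FRET signal falls; potency is the fitted concentration of half-maximal effect; plate controls were basal vehicle for no effect and high inhibitor control for full effect; nearly all actives have a fitted effect of over 50% in size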
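Test compounds were applied to CHO-M1 cells previously cultured for 16–30 h at 2000 per well. A small lithium amount accompanied them; after 30 min at 37C, IP1 was quantified by TR-FRET.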
HTT ATP protect: qHTS Multiplex Assay to Identify Dual Action Probes in a Cell Model of Huntington: Cytoprotection (ATP) | PC12 HTT-Q103 induced, cytoprotection, ATP luminescence, 40 h | Potency, µM (doses to about 56.4 µM), inactives show cytoprotection (ATP increase), actives largely listed as activators | 0.14% of 230,000 active | AID 1471, 2008; note: potency is the fitted concentration of half-maximal effect; % of control where 0% means no effect; nearly all actives have a fitted effect of over 45% in size
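Cells were plated at 1500 per well in phenol red-free DMEM with 5% equine and 5% calf serum. Tebufenozide (100 nM final) and compounds were added, then ATPlite reagent, and luminescence was read.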
LMNA splice mod: qHTS Assay for Modulators of Lamin A Splicing | Potency, µM (highest dose often 46.1 µM), without a hit: at the top dose ratio change, negative = inhibition, actives largely listed as inhibitors | 0.01% of 200,000 active | AID 1487, 2009 | HeLa LMNA splicing GFP/RFP minigene ratio, 48 h; active = well fitted inhibition curve with a large enough effect in the signal ratio, with a control signal flat, not every such curve was filed as active; inconclusive = small, poorly fitted or top-dose-only effect, or effect the other way, or a change in a side signal; the % refers to the signal ratio; note: potency is the fitted concentration of half-maximal effect; % is set by controls: 0 for no effect and ±100 for the full control effect
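S3 HeLa stable clones carrying a lamin A-EGFP splicing minigene plus DsRed2 were seeded at 600 cells/well in Opti-MEM with 2% FBS, pin-dosed and incubated 48 h at 37°C. Acumen cytometry (488 nm) gave the GFP/RFP total-intensity ratio.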
HttQ103 aggreg: qHTS Multiplex Assay to Identify Dual Action Probes in a Cell Model of Huntington: Aggregate Formation (GFP) | 1.1% of 220,000 active | PC12 HttQ103-GFP aggregates, Acumen cytometry, 40 h | Potency, µM (top dose mostly 46.1 µM), for inactives: at the highest dose activity change, negative = inhibition, most hits filed as inhibitors; note: potency is the fitted concentration of half-maximal effect; % is set by controls: 0 for no effect and ±100 for the full control effect; nearly all actives have a fitted effect of over 60% in size
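PC12/HTTQ103-GFP, ecdysone-inducible; teb 100 nM; cpd qHTS titration; GFP aggregates read on laser cytometer, Ex 488/Em 500-530 nm.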
IMPase inh: qHTS Assay for Identifying the Cell-Membrane Permeable IMPase Inhibitors. inhibition (IP1 accumulation), % at 46.1 µM. AID 901, 2007. Inositol monophosphatase 1 (Rattus norvegicus), P97697. CHO-M1 cells, IP1 accumulation, HTRF TR-FRET ratio. 120,000 tested, under 10 active; active = well fitted curve in the direction sought with a large enough effect in the signal ratio, not every such curve was filed as active; inconclusive = small, poorly fitted or top-dose-only effect, or a change in a side signal; inactive = no such curve, though single readings can be large or run the other way; the % refers to the signal ratio;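 note: cells stimulated with carbachol in lithium chloride buffer; plate controls were DMSO basal wells for no effect and reference inhibitor wells for full effect; higher means more IMPase inhibition seen as more IP1 and lower FRET ratio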
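CHO-M1, 2000 cells/well, cultured 16–30 h; cpd up to 46 uM; carbachol (50 uM solution, stimulation buffer w/ 50 mM LiCl, pH 7.4), 30 min 37C; IP-One TR-FRET, 10 min RT; Ex 320/Em 665, 620; Hill-fit AC50.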
An asterisk follows results filed as active; ? = inconclusive; / = no result given; [ ] = another dose, or the depositor's remark. Unless noted, calls come from the whole dose curve; as a rule, active = well fitted curve in the direction sought with a large enough effect; inconclusive = small, poorly fitted or top-dose-only effect, or another doubt; inactive = no such curve, though single readings can be large; an effect the other way counts as inactive or inconclusive.

SMILES	NPSR antag	IMPase Li cell	HTT ATP protect	LMNA splice mod	HttQ103 aggreg	IMPase inh
O=C(Nc1cccc(S(=O)(=O)N2CCCCC2)c1)c1ccccn1	-34.9%	18.2%	-47.2%	/	-25.3%	/
CC1CCC2C(=O)N3C(CCC(C)[C@@H]3c3cccc(N4CCOCC4)c3)C(=O)N2C1c1cccc(N2CCOCC2)c1 (stereo not given in full)	/	/	-22.7%[10 µM]	/	/	/
N#CC1=C(N)C(C#N)(C#N)C(c2ccncc2)C2CN(C(=O)OCc3ccccc3)CC=C12 (stereo not given)	3.98µM*	18.6%	13.1%[10 µM]	-28.8%	12.2%	?
COC(=O)c1cc(C)sc1NC(=O)C1CC(=O)NN1Cc1ccccc1 (stereo not given)	-5.4%	-4.9%	1.3%[10 µM]	-9.7%	18.9%	-2.2
CN(c1cccc(NC(=O)c2ccc(C(C)(C)C)cc2)c1)S(C)(=O)=O	16.4%	20.1%	-163.7%	/	11.2µM*	/
Cc1ccc2c(c1)NC(=O)CC(c1ccccc1)=N2	7.6%[46.1 µM]	22.7%	26.8%[1.9 µM]	1.3%	-12.2%	2.7
O=C(O)/C(Cc1ccc([N+](=O)[O-])cc1)=N/O	/	2.8%	4.9%[10 µM]	/	/	/
O=C(c1cc2sccc2n1Cc1ccccc1)N1CCN(c2nc3ccccc3s2)CC1	-22.7%[46.1 µM]	3.9%[38.3 µM]	-33.7%	-7.2%	7.94µM*	10.8
O=c1c(O)c(-c2ccc(O)c(O)c2)oc2c(OC[C@H]3O[C@@H](O)[C@@H](O)[C@H](O)[C@@H]3O)c(O)cc(O)c12	/	/	-0.4%	/	/	/
N#CC1=C(N)Oc2cc(O)c(C=Nc3ccccc3)cc2C1c1ccccc1 (stereo not given)	?	-1.5%	6.7%[1.9 µM]	?	1.58µM*	-2.8
COC(=O)CSc1nc(N)c(C#N)c(-c2ccc(O)cc2)c1C#N	43.1%	/	1.0%[10 µM]	/	-14.4%[9.22 µM]	/
CN(CCCNC(=O)Cn1ncc2c([nH]c3ccccc32)c1=O)Cc1ccccc1	/	/	/	-0.9%[46 µM]	/	/
N#CCc1ccc(NC(=O)/C=C/c2ccc([N+](=O)[O-])o2)cc1	6.31µM*	17.0%	-129.1%	?	?	/
CN(C)c1ccc(NS(=O)(=O)c2cc(Cl)ccc2Cl)cc1	-0.1%[46.1 µM]	4.4%	0.794µM*	-10.8%	?	21.8
CCCCCc1ccc(OCCCC[n+]2ccccc2)c(CCCCC)c1	-50.3%	7.6%	-91.0%	/	11.2µM*	/
O=c1c2c3nc4ccccc4nc3n(/N=C/c3ccncc3)c2ncn1-c1ccccc1	?	/	-3.3%[10 µM]	/	-12.0%[9.22 µM]	/
CCn1cc(C(=O)NCc2cccc(F)c2)c(=O)c2cc(F)c(N3CCN(C(=O)c4ccco4)CC3)cc21	10µM*	43.0%[38.3 µM]	-49.6%	?	-14.9%	2.4
CC(=O)Nc1ccc(-c2cc(-c3ccc(NC(C)=O)cc3)nc(-c3ccccc3)n2)cc1	1.6%[46.1 µM]	31.6µM*	-9.2%	5.1%	26.9%	3.4
CCCCCCCCn1ccc(=N)cc1	-20.2%	/	-64.4%[10 µM]	/	-44.9%[9.22 µM]	/
COc1ccc(-[n+]2c(C)cc(/C=C3\Sc4ccccc4N3C)cc2C)cc1	?	38.2%	/	/	1.12µM*	/
CC(C)(C)c1ccc(-n2nc(C#N)c(Cl)cc2=O)cc1	-54.8%	5.0%	-192.3%	/	5.01µM*	/
COc1cccc([C@@H]2Oc3ccc(Br)cc3C(=O)[C@H]2OC(=O)NCCOc2ccccc2)c1	/	3.0%	3.1%	/	/	/
Cc1ccc(OC(=O)c2cc(-c3ccccc3)nc3ccc(C)cc23)cc1	/	/	/	/	/	-0.1
COc1ccc2oc(-c3ccccc3)c(C(N)=O)c2c1	6.2%[46.1 µM]	11.2µM*	-17.0%	?	-9.3%	2.6
